# Reference: paper PMC7862700, “An all-to-all approach to the identification of sequence-specific readers for epigenetic DNA modifications on cytosine”
# Legend:
# Assay in all cases: DAPPL (digital affinity profiling via proximity ligation, sequencing); 10 mM Tris-HCl pH 7.5, 50 mM NaCl, 1 mM DTT, 4% glycerol, room temperature, 30 min; GST-TFs on glutathione beads, 16-mer random dsDNA library, 0.1% formaldehyde crosslink after washing; high values mean tight binding
# FLI1 = biological target: T1, FLI1 (Homo sapiens, UniProt Q01543 1-452); settings: protein: recombinant; tags: N-terminal GST; dsDNA, one strand shown
# T1 sequence: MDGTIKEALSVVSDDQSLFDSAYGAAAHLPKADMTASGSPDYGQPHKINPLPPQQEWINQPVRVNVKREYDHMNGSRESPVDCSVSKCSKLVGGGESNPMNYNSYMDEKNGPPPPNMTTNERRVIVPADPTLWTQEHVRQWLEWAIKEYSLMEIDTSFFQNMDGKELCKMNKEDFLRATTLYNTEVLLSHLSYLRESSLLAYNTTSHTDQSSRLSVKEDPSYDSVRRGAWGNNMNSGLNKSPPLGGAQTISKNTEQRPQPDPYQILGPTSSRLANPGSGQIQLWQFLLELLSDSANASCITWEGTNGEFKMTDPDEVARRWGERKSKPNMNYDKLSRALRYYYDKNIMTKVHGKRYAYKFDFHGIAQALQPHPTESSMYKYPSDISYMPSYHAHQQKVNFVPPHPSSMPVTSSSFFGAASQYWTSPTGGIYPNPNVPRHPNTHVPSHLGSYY
# How it was run: (§1)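 Human transcription factors fused to GST were expressed in yeast, captured on glutathione beads, given DNA barcodes and pooled with a GST-only negative control. Pools were incubated with 200 nmole of a 16-mer random double-stranded DNA library in Tris/NaCl/DTT/glycerol buffer at room temperature for 30 min. They were then washed, crosslinked with 0.1% formaldehyde, proximity-ligated (BsaI/T4 ligase, 1 h, 37 °C), PCR-amplified and sequenced on an Illumina NextSeq500. Binding signal is each 6-mer's read frequency for a factor divided by its frequency for the GST control.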
# ELK1 = biological target: T2, ELK1 (Homo sapiens, UniProt P19419 1-428); settings: protein: recombinant; tags: N-terminal GST; dsDNA, one strand shown
# T2 sequence: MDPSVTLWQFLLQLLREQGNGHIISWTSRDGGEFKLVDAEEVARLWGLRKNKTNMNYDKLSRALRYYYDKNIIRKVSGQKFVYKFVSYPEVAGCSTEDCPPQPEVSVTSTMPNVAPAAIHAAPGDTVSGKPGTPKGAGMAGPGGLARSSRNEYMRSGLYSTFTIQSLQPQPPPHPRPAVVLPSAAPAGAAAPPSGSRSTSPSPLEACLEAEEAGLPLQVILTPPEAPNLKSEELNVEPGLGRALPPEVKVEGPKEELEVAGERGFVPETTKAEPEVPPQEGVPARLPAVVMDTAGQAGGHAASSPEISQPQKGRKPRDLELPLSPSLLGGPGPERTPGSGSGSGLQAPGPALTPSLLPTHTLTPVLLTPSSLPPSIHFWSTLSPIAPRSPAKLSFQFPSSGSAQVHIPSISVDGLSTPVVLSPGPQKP
# How it was run: as §1
# GABPA = biological target: T3, GABPA (Homo sapiens, UniProt Q06546 1-454); settings: protein: recombinant; tags: N-terminal GST; dsDNA, one strand shown
# T3 sequence: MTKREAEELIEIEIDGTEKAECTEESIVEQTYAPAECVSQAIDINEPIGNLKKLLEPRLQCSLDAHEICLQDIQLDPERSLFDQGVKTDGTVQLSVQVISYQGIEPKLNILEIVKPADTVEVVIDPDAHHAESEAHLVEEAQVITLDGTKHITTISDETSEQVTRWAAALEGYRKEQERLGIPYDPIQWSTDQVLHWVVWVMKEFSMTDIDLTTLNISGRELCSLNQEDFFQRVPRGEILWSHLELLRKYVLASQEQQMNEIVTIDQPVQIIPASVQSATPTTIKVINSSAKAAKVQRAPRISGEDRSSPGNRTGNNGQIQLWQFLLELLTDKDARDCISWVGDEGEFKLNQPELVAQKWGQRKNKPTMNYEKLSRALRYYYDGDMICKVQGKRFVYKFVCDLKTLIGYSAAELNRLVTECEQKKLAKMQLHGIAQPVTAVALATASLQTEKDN
# How it was run: as §1
# ERG = biological target: T4, ERG (Homo sapiens, UniProt P11308 1-479); settings: protein: recombinant; tags: N-terminal GST; dsDNA, one strand shown
# T4 sequence: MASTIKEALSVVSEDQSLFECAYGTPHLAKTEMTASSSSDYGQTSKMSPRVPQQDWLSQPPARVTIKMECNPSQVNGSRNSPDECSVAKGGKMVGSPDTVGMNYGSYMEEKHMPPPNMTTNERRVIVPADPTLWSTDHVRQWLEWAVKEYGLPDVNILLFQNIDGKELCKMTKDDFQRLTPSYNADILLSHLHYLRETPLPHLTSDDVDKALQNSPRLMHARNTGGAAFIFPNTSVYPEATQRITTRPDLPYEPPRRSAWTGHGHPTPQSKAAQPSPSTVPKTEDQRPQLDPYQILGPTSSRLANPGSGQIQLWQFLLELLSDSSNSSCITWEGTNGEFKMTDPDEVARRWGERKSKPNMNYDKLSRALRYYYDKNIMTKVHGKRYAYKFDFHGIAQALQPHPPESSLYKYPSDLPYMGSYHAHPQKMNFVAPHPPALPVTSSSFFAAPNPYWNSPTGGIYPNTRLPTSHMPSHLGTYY
# How it was run: as §1
# ELF1 = ELF1 (Homo sapiens, UniProt P32519 1-619); settings: protein: recombinant; tags: N-terminal GST; dsDNA, one strand shown
# How it was run: as §1
# EHF = biological target: T5, EHF (Homo sapiens, UniProt Q9NZC4 1-300); settings: protein: recombinant; tags: N-terminal GST; dsDNA, one strand shown
# T5 sequence: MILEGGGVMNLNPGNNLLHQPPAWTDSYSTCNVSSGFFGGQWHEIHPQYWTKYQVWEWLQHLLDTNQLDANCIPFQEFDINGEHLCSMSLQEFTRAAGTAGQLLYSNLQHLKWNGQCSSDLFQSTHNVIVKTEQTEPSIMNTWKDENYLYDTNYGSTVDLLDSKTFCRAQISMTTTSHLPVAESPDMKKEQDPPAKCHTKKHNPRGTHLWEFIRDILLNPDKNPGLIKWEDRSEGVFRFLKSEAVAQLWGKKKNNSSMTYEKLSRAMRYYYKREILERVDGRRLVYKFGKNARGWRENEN
# How it was run: as §1
# SPI1 = SPI1 (Homo sapiens, UniProt P17947 1-270); settings: protein: recombinant; tags: N-terminal GST; dsDNA, one strand shown
# How it was run: as §1
# SPIB = SPIB (Homo sapiens, UniProt Q01892 1-262); settings: protein: recombinant; tags: N-terminal GST; dsDNA, one strand shown
# How it was run: as §1
# ELK3 = biological target: T6, ELK3 (Homo sapiens, UniProt P41970 1-407); settings: protein: recombinant; tags: N-terminal GST; dsDNA, one strand shown
# T6 sequence: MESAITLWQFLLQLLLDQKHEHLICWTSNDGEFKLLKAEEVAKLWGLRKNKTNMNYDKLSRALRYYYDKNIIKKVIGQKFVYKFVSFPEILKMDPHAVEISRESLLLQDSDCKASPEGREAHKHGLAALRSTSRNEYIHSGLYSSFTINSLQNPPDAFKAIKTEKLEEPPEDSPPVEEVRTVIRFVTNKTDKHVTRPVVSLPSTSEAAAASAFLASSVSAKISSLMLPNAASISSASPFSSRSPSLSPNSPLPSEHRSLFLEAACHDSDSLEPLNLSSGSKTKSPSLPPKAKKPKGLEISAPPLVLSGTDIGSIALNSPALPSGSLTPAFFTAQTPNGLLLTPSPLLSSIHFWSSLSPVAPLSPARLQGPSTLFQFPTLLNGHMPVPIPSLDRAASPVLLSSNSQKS
# How it was run: as §1
# FEV = biological target: T7, FEV (Homo sapiens, UniProt Q99581 1-238); settings: protein: recombinant; tags: N-terminal GST; dsDNA, one strand shown
# T7 sequence: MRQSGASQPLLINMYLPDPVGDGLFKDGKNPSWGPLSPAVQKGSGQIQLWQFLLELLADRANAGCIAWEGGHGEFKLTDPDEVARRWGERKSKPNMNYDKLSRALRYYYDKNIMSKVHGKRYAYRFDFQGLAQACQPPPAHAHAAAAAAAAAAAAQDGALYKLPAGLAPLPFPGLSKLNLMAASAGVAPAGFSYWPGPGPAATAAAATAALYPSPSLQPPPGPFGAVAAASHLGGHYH
# How it was run: as §1
# ETV5 = ETV5 (Homo sapiens, UniProt P41161 1-510); settings: protein: recombinant; tags: N-terminal GST; dsDNA, one strand shown
# How it was run: as §1
# HSF1 = HSF1 (Homo sapiens, UniProt Q00613 1-529); settings: protein: recombinant; tags: N-terminal GST; chain copies: 3; dsDNA, one strand shown
# How it was run: as §1
# SPIC = biological target: T8, SPIC (Homo sapiens, UniProt Q8N5J4 1-248); settings: protein: recombinant; tags: N-terminal GST; dsDNA, one strand shown
# T8 sequence: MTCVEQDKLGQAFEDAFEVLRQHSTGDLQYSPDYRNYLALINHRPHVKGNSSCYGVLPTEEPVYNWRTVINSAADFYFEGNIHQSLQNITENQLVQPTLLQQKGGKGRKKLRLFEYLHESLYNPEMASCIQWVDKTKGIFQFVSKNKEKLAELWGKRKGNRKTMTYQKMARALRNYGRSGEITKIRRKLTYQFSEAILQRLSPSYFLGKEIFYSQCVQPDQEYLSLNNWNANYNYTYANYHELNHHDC
# How it was run: as §1
# ELF4 = ELF4 (Homo sapiens, UniProt Q99607 1-663); settings: protein: recombinant; tags: N-terminal GST; dsDNA, one strand shown
# How it was run: as §1
# ELK4 = biological target: T9, ELK4 (Homo sapiens, UniProt P28324-2 1-405); settings: protein: recombinant; tags: N-terminal GST; dsDNA, one strand shown
# T9 sequence: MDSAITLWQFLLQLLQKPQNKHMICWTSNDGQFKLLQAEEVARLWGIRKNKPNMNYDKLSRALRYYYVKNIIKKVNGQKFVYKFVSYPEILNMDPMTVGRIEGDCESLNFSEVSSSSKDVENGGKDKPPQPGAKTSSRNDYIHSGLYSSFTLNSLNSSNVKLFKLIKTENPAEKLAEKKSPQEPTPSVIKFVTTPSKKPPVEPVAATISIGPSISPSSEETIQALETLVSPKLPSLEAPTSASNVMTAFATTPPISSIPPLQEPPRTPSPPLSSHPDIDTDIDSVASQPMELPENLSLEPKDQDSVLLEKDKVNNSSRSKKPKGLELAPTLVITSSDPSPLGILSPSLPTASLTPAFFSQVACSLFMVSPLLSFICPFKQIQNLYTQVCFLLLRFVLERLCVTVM
# How it was run: as §1
# ETV2 = biological target: T10, ETV2 (Homo sapiens, UniProt O00321 1-342); settings: protein: recombinant; tags: N-terminal GST; dsDNA, one strand shown
# T10 sequence: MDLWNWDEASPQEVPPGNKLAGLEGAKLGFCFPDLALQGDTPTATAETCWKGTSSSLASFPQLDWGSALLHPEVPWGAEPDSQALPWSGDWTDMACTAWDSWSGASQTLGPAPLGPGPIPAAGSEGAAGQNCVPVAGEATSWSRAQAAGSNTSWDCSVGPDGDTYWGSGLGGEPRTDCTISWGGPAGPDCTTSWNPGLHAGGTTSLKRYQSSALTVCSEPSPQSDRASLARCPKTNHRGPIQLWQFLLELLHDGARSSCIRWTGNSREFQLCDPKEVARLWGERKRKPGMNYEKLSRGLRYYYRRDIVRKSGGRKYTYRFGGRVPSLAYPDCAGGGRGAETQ
# How it was run: as §1
# ELF3 = biological target: T11, ELF3 (Homo sapiens, UniProt P78545 1-371); settings: protein: recombinant; tags: N-terminal GST; dsDNA, one strand shown
# T11 sequence: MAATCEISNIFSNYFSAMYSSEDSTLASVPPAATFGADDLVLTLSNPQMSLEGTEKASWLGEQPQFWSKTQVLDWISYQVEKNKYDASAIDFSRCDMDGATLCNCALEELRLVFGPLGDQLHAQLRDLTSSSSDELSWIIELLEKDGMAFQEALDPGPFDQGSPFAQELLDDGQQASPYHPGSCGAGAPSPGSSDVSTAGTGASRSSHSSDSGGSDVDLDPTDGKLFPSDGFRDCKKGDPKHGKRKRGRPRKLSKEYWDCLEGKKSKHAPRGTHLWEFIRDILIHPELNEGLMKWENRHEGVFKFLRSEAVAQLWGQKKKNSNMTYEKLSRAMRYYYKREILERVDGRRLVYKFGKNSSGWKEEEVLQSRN
# How it was run: as §1
# CRX = CRX (Homo sapiens, UniProt O43186 1-299); settings: protein: recombinant; tags: N-terminal GST; dsDNA, one strand shown
# How it was run: as §1
# ETV1 = ETV1 (Homo sapiens, UniProt P50549 1-477); settings: protein: recombinant; tags: N-terminal GST; dsDNA, one strand shown
# How it was run: as §1
# Chain of HSF1 (Q00613 whole entry): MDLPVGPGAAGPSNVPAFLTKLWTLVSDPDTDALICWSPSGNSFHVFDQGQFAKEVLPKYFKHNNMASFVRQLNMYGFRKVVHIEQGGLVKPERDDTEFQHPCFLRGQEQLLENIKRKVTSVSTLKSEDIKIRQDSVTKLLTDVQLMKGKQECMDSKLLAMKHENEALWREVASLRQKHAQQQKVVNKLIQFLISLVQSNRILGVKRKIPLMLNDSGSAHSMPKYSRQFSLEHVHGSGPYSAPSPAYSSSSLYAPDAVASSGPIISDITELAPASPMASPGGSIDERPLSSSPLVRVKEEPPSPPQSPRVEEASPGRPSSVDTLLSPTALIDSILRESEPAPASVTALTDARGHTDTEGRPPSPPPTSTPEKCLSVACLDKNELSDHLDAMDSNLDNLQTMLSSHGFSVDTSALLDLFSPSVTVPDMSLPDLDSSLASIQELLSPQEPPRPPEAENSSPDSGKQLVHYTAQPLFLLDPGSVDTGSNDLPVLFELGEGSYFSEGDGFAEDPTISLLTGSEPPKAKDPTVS
# Chain of ELF1 (P32519 whole entry): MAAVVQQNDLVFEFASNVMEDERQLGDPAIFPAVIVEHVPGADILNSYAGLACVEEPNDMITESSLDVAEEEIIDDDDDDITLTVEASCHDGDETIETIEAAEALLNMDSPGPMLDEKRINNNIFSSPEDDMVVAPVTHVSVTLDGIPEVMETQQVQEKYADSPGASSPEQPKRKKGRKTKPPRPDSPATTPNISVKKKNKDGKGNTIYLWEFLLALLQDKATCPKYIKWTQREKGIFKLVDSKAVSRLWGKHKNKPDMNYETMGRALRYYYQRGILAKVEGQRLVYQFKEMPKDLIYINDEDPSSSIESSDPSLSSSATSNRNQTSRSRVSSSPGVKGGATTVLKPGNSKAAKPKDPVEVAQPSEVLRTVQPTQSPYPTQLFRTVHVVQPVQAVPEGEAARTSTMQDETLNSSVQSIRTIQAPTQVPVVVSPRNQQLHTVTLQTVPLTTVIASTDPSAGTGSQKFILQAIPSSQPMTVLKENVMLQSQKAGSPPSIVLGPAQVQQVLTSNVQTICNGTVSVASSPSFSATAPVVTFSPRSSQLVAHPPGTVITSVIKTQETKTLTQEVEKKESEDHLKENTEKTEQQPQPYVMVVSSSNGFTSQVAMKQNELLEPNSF
# Chain of ETV1 (P50549 whole entry): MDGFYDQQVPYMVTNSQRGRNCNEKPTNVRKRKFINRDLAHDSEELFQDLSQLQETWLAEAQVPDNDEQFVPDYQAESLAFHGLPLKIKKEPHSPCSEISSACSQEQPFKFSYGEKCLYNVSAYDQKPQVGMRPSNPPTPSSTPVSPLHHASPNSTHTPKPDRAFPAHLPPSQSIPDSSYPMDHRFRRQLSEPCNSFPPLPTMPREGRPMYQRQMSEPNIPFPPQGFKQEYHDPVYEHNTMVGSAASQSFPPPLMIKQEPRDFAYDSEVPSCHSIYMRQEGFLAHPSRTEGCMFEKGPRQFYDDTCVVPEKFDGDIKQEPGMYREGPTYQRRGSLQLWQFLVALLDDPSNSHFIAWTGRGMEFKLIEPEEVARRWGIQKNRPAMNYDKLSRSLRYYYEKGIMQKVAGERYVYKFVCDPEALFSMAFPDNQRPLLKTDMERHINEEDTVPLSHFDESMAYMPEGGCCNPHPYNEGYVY
# Chain of CRX (O43186 whole entry): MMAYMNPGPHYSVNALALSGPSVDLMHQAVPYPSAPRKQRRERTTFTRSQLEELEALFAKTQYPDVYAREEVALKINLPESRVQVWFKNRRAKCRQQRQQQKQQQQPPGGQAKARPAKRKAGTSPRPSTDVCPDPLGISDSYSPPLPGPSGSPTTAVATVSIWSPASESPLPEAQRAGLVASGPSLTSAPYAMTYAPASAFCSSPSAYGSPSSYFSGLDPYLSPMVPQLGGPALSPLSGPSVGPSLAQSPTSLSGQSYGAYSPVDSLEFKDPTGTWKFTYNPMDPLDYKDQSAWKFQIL
# Chain of ELF4 (Q99607 whole entry): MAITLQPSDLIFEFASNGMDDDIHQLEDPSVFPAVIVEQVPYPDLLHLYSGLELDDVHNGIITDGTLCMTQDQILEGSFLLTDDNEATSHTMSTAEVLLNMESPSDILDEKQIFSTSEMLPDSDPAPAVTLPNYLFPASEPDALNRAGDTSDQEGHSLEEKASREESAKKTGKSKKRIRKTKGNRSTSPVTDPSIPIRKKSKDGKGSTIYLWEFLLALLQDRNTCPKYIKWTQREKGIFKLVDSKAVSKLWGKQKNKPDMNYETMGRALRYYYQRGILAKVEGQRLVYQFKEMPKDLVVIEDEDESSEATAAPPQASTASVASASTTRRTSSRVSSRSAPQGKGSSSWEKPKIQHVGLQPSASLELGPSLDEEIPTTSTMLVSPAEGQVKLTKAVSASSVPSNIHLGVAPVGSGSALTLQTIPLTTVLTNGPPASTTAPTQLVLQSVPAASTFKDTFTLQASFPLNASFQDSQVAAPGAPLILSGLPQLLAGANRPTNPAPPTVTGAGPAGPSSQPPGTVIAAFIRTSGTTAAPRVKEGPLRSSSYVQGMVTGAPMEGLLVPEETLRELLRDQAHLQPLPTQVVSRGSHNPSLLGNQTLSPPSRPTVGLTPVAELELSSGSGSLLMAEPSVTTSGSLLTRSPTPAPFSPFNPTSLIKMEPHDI
# Chain of SPIB (Q01892 whole entry): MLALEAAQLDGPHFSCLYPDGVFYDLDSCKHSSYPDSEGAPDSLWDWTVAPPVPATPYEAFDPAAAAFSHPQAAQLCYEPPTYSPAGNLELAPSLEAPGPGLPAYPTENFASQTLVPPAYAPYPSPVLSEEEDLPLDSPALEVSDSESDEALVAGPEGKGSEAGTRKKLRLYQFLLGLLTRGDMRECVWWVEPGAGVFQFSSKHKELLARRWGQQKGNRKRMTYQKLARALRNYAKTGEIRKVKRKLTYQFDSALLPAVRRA
# Chain of ETV5 (P41161 whole entry): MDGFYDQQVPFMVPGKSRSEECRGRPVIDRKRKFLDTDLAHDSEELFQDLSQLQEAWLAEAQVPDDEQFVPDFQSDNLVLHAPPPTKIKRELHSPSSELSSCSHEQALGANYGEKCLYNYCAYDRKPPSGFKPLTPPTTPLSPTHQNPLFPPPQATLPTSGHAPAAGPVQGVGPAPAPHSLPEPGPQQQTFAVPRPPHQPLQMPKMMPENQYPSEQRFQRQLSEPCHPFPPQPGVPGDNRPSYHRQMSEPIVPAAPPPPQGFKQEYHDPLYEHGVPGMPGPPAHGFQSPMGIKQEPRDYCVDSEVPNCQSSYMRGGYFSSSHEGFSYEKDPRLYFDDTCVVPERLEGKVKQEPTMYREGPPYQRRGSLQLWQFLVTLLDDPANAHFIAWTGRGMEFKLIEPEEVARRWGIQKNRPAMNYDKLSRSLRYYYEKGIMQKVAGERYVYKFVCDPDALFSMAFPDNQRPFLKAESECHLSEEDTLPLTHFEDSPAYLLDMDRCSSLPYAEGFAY
sequence,measurement,setting,value
AAAATC,binding signal,FLI1,"1.16 fold enrichment (6-mer frequency, TF over GST control)"
same,binding signal,ELK1,"1.11 fold enrichment (6-mer frequency, TF over GST control)"
same,binding signal,GABPA,"1.22 fold enrichment (6-mer frequency, TF over GST control)"
same,binding signal,ERG,"1.18 fold enrichment (6-mer frequency, TF over GST control)"
same,binding signal,ELF1,"1.15 fold enrichment (6-mer frequency, TF over GST control)"
same,binding signal,EHF,"1.2 fold enrichment (6-mer frequency, TF over GST control)"
same,binding signal,SPI1,"1.14 fold enrichment (6-mer frequency, TF over GST control)"
same,binding signal,SPIB,"1.17 fold enrichment (6-mer frequency, TF over GST control)"
same,binding signal,ELK3,"1.1 fold enrichment (6-mer frequency, TF over GST control)"
same,binding signal,FEV,"1.19 fold enrichment (6-mer frequency, TF over GST control)"
same,binding signal,ETV5,"1.19 fold enrichment (6-mer frequency, TF over GST control)"
same,binding signal,HSF1,"1.51 fold enrichment (6-mer frequency, TF over GST control)"
same,binding signal,SPIC,"1.07 fold enrichment (6-mer frequency, TF over GST control)"
same,binding signal,ELF4,"1.23 fold enrichment (6-mer frequency, TF over GST control)"
same,binding signal,ELK4,"1.05 fold enrichment (6-mer frequency, TF over GST control)"
same,binding signal,ETV2,"1.28 fold enrichment (6-mer frequency, TF over GST control)"
same,binding signal,ELF3,"1.11 fold enrichment (6-mer frequency, TF over GST control)"
same,binding signal,CRX,"1.62 fold enrichment (6-mer frequency, TF over GST control)"
same,binding signal,ETV1,"1.12 fold enrichment (6-mer frequency, TF over GST control)"
